This passage reports growth inhibition results from PubChem BioAssay (NCI).

This is part of a sample that, as a whole, favours compounds with a hit. Of some 79,000 tested, about 15% had one in any assay. Values without a mark were called inactive. Activity calls are given as the source filed them. Rule as the data show it: active = growth inhibition above about 70%; inactive = the rest.

Experiment [1] is described as follows: NCI Yeast Anticancer Drug Screen. Data for the rad50 strain (AID 155).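 Also: 0% = growth of vehicle-only cultures of the same strain.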 To be noted: S. cerevisiae rad50 strain growth inhibition, active compounds read high. In a few lines: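 Relative growth inhibition (compound vs vehicle) was measured in yeast with a defined repair-gene alteration.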
A short description of experiment [2]: NCI Yeast Anticancer Drug Screen. Data for the mec2-1 strain (AID 157). The conditions noted are these: S. cerevisiae mec2-1 strain, active compounds read high. In a few lines: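 Compounds were applied to mec2-1 yeast cells. Their growth was then compared with that of vehicle-treated cultures to give growth inhibition.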
Experiment [3] can be described thus: NCI Yeast Anticancer Drug Screen. Data for the sgs1 mgt1 strain (AID 161).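 Also: 0% = growth of cultures given vehicle only.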 To be noted: S. cerevisiae sgs1 mgt1 strain, active compounds read high. The essentials: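 Percent growth inhibition was derived by comparing compound-exposed mutant yeast with vehicle-exposed cultures. The strain carries alterations in DNA damage repair.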
Experiment [4] in a line: NCI Yeast Anticancer Drug Screen. Data for the cln2 rad14 strain (AID 165).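 Also: 0% = growth equal to vehicle treated cultures.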 The conditions noted are these: S. cerevisiae cln2 rad14 strain, active compounds read high. In a few lines: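 Strain: cln2 rad14 yeast, altered in cell cycle control and DNA damage repair. Read-out: growth inhibition vs vehicle.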
Experiment [5] is described as follows: NCI Yeast Anticancer Drug Screen. Data for the bub3 strain (AID 167). To be noted: S. cerevisiae bub3 mutant strain, active compounds read high. The essentials:
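Screening used yeast with an engineered genetic alteration affecting cell cycle control. Compound-exposed cultures were compared with vehicle cultures, and reduced growth was taken as inhibition.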

The nature of experiment [6]: NCI Yeast Anticancer Drug Screen. Data for the mlh1 rad18 strain (AID 175). The conditions noted are these: S. cerevisiae mlh1 rad18 strain growth inhibition, active compounds read high. The essentials: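 A repair-deficient yeast strain is exposed to test compound, and growth is scored relative to vehicle-treated controls.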
[7] abbreviates: at 5.0 µM (retest, dose inferred, filed as 0.5).
Setting [8] is: at 50.0 µM (retest, dose inferred, filed as 5.0).

For `OC(C/C(=N\N=C(/CC(O)(C(F)(F)F)C(F)(F)F)c1ccccc1)c1ccccc1)(C(F)(F)F)C(F)(F)F`, the growth inhibition in experiment [1] (setting [7]) is -2%; in experiment [1] (setting [8]) it was 2%; in experiment [1] (at 50.0 µM), 62.6%; in experiment [2] (setting [7]), -6%; in experiment [2] (setting [8]), -11%; in experiment [2] (at 50.0 µM), 51%. In addition, the growth inhibition in experiment [3] (setting [7]) was -7%; in experiment [3] (setting [8]), -17%; in experiment [3] (at 50.0 µM) it was 50.9%; in experiment [4] (setting [7]), 6%; in experiment [4] (setting [8]), 12%; in experiment [4] (at 50.0 µM) it was 62.1%. For the same molecule, the growth inhibition in experiment [5] (setting [7]) is 1%; in experiment [5] (setting [8]) it was -5%; in experiment [5] (at 50.0 µM), 69%; in experiment [6] (setting [7]) it was -8%; in experiment [6] (setting [8]) it was 3%; in experiment [6] (at 50.0 µM) it was 71.1% (active).

For `Cc1cccc(NC(=S)N/N=C(/c2ccccc2)c2ccccn2)c1`, the growth inhibition in experiment [1] (setting [7]) is -3%; in experiment [1] (setting [8]), 94% (active); in experiment [1] (at 50.0 µM) it was 56%; in experiment [2] (setting [7]), -1%; in experiment [2] (setting [8]), 94% (active); in experiment [2] (at 50.0 µM), 66.5%. The growth inhibition was -35% in experiment [3] (setting [7]); 93% (active) in experiment [3] (setting [8]); 73.2% (active) in experiment [3] (at 50.0 µM); -15% in experiment [4] (setting [7]); 92% (active) in experiment [4] (setting [8]); 74.7% (active) in experiment [4] (at 50.0 µM). Moreover, the growth inhibition in experiment [5] (setting [7]) was -38%; in experiment [5] (setting [8]), 93% (active); in experiment [5] (at 50.0 µM), 77.4% (active); in experiment [6] (setting [7]), -8%; in experiment [6] (setting [8]), 93% (active); in experiment [6] (at 50.0 µM) it was 76.8% (active).

`Cc1ccc(C)c(N(c2ccccc2[N+](=O)[O-])S(C)(=O)=O)c1`: the growth inhibition in experiment [1] (setting [7]) is 5%; in experiment [1] (setting [8]), 20%; in experiment [1] (at 50.0 µM), 99.5% (active); in experiment [2] (setting [7]), 19%; in experiment [2] (setting [8]) it was 36%; in experiment [2] (at 50.0 µM), 99.5% (active). The growth inhibition in experiment [3] (setting [7]) was 5%; in experiment [3] (setting [8]), 22%; in experiment [3] (at 50.0 µM), 99.6% (active); in experiment [4] (setting [7]) it was 5%; in experiment [4] (setting [8]), 21%; in experiment [4] (at 50.0 µM) it was 99.3% (active). Also, the growth inhibition was -2% in experiment [5] (setting [7]); 16% in experiment [5] (setting [8]); 99.4% (active) in experiment [5] (at 50.0 µM); -5% in experiment [6] (setting [7]); 10% in experiment [6] (setting [8]); 99.2% (active) in experiment [6] (at 50.0 µM).

`OCN(CO)c1ccc2c(c1)Cc1cc(F)ccc1-2`: the growth inhibition in experiment [1] (setting [7]) was 34%; in experiment [1] (setting [8]), 97% (active); in experiment [1] (at 50.0 µM), 92.8% (active); in experiment [2] (setting [7]), -19%; in experiment [2] (setting [8]), 99% (active); in experiment [2] (at 50.0 µM), 86.2% (active). The growth inhibition in experiment [3] (setting [7]) is 41%; in experiment [3] (setting [8]), 97% (active); in experiment [3] (at 50.0 µM) it was 51.2%; in experiment [4] (setting [7]) it was 1%; in experiment [4] (setting [8]), 97% (active); in experiment [4] (at 50.0 µM), 96.5% (active). For the same molecule, the growth inhibition in experiment [5] (setting [7]) is -5%; in experiment [5] (setting [8]), 97% (active); in experiment [5] (at 50.0 µM), 90.9% (active); in experiment [6] (setting [7]), 59%; in experiment [6] (setting [8]) it was 98% (active); in experiment [6] (at 50.0 µM), 97.8% (active).

For `O=C(CS)Nc1ccccc1`, the growth inhibition in experiment [1] (setting [7]) is 13%; in experiment [1] (setting [8]), 89% (active); in experiment [1] (at 50.0 µM) it was 65.4%; in experiment [2] (setting [7]), 18%; in experiment [2] (setting [8]), 91% (active); in experiment [2] (at 50.0 µM), 57.2%. Moreover, the growth inhibition was 14% in experiment [3] (setting [7]); 93% (active) in experiment [3] (setting [8]); 61.1% in experiment [3] (at 50.0 µM); 9% in experiment [4] (setting [7]); 87% (active) in experiment [4] (setting [8]); 47.5% in experiment [4] (at 50.0 µM). The growth inhibition in experiment [5] (setting [7]) was 3%; in experiment [5] (setting [8]) it was 84% (active); in experiment [5] (at 50.0 µM), 56.2%; in experiment [6] (setting [7]), 16%; in experiment [6] (setting [8]) it was 95% (active); in experiment [6] (at 50.0 µM), 84.1% (active).

`O=C1c2ccccc2C(=O)N1/N=C\c1ccccc1[N+](=O)[O-]`: the growth inhibition in experiment [1] (setting [7]) was 1%; in experiment [1] (setting [8]), 75% (active); in experiment [1] (at 50.0 µM), 89% (active); in experiment [2] (setting [7]), -2%; in experiment [2] (setting [8]) it was 41%; in experiment [2] (at 50.0 µM) it was 4.9%. In addition, the growth inhibition in experiment [3] (setting [7]) was 3%; in experiment [3] (setting [8]), 96% (active); in experiment [3] (at 50.0 µM), -3.8%; in experiment [4] (setting [7]) it was -5%; in experiment [4] (setting [8]), 32%; in experiment [4] (at 50.0 µM), -29.1%. The growth inhibition in experiment [5] (setting [7]) is -3%; in experiment [5] (setting [8]), 85% (active); in experiment [5] (at 50.0 µM), 3.75%; in experiment [6] (setting [7]), -3%; in experiment [6] (setting [8]), 93% (active); in experiment [6] (at 50.0 µM), 0.5%.

As for `COC(=O)c1ccc(Cl)c(Cl)c1`, the growth inhibition in experiment [1] (setting [7]) was 1%; in experiment [1] (setting [8]), 20%; in experiment [1] (at 50.0 µM), 8.2%; in experiment [2] (setting [7]) it was -2%; in experiment [2] (setting [8]), 2%; in experiment [2] (at 50.0 µM), 6.75%. Also, the growth inhibition is 2% in experiment [3] (setting [7]); 11% in experiment [3] (setting [8]); 11.8% in experiment [3] (at 50.0 µM); 1% in experiment [4] (setting [7]); 0% in experiment [4] (setting [8]); 75.3% (active) in experiment [4] (at 50.0 µM). The growth inhibition in experiment [5] (setting [7]) is 12%; in experiment [5] (setting [8]), 13%; in experiment [5] (at 50.0 µM) it was 22%; in experiment [6] (setting [7]), 1%; in experiment [6] (setting [8]), 17%; in experiment [6] (at 50.0 µM), -0.65%.

In the case of `CCOC(=O)C1(C#N)C(c2ccccc2)C1(C#N)C#N` (stereo not given), the growth inhibition in experiment [1] (setting [7]) was 18%; in experiment [1] (setting [8]), 85% (active); in experiment [1] (at 50.0 µM), 97.9% (active); in experiment [2] (setting [7]), 29%; in experiment [2] (setting [8]), 96% (active); in experiment [2] (at 50.0 µM) it was 99.3% (active). The growth inhibition in experiment [3] (setting [7]) is 31%; in experiment [3] (setting [8]) it was 34%; in experiment [3] (at 50.0 µM) it was 98.5% (active); in experiment [4] (setting [7]) it was 9%; in experiment [4] (setting [8]), 76% (active); in experiment [4] (at 50.0 µM), 97.8% (active). The growth inhibition was 14% in experiment [5] (setting [7]); 92% (active) in experiment [5] (setting [8]); 97.4% (active) in experiment [5] (at 50.0 µM); 42% in experiment [6] (setting [7]); 98% (active) in experiment [6] (setting [8]); 98.8% (active) in experiment [6] (at 50.0 µM).

For `Cc1ccc(SSCCCS(=O)O)cc1`, the growth inhibition was -1% in experiment [1] (setting [7]); -93% in experiment [1] (setting [8]); 61.1% in experiment [1] (at 50.0 µM); -3% in experiment [2] (setting [7]); 60% in experiment [2] (setting [8]); 50.7% in experiment [2] (at 50.0 µM). Further, the growth inhibition in experiment [3] (setting [7]) was 6%; in experiment [3] (setting [8]) it was 78% (active); in experiment [3] (at 50.0 µM) it was 83.8% (active); in experiment [4] (setting [7]), -12%; in experiment [4] (setting [8]), 41%; in experiment [4] (at 50.0 µM), 60.1%. Further, the growth inhibition was 4% in experiment [5] (setting [7]); 82% (active) in experiment [5] (setting [8]); 66.3% in experiment [5] (at 50.0 µM); 3% in experiment [6] (setting [7]); 66% in experiment [6] (setting [8]); 75.2% (active) in experiment [6] (at 50.0 µM).

For `Cc1ccc([Si](O)(c2ccc(C)cc2)c2ccc(C)cc2)cc1`, the growth inhibition in experiment [1] (setting [7]) was 85% (active); in experiment [1] (setting [8]), 92% (active); in experiment [1] (at 50.0 µM) it was 95.2% (active); in experiment [2] (setting [7]) it was 78% (active); in experiment [2] (setting [8]), 94% (active); in experiment [2] (at 50.0 µM), 93% (active). Besides, the growth inhibition was 71% (active) in experiment [3] (setting [7]); -27% in experiment [3] (setting [8]); 93.5% (active) in experiment [3] (at 50.0 µM); 67% in experiment [4] (setting [7]); 90% (active) in experiment [4] (setting [8]); 93.6% (active) in experiment [4] (at 50.0 µM). Further, the growth inhibition in experiment [5] (setting [7]) is 75% (active); in experiment [5] (setting [8]) it was 92% (active); in experiment [5] (at 50.0 µM), 86.3% (active); in experiment [6] (setting [7]) it was 84% (active); in experiment [6] (setting [8]) it was 93% (active); in experiment [6] (at 50.0 µM), 94.4% (active).
